Results from PubChem BioAssay AID2314 (National Center for Advancing Translational Sciences (NCATS), 2010).
Out of some 300,000 compounds screened, about 37,000 (12%) were called active. The sample as a whole holds a higher share of actives than the screen did. Unmarked numbers belong to inactive results. No stated cut-off is given here; in the data, active means max response mostly above about 13% (no sharp cut-off); inactive means mostly below about 14%.

Assay: Cycloheximide Counterscreen for Small Molecule Inhibitors of Shiga Toxin; further: read at 38.3 µM for the half of the compounds with a filed dose; 0% is about no effect
Settings: cell reporter, cycloheximide protein synthesis inhibition counterscreen; hits give high values

SMILES	max response
CC(C)Oc1ccc(/C=N/NC(=O)c2nnn(-c3nonc3N)c2CN(C)C2CCCCC2)cc1	-0.539%
O=S(=O)(NCc1ccc(Cl)cc1Cl)c1cccs1	14.3% (active)
Cc1c(C(=O)Nc2ccccc2)sc2nc3n(c(=O)c12)CCCCC3	36.1% (active)
COc1ccc(NS(=O)(=O)c2ccc(F)cc2F)cn1	-4.72%
CN(C)c1ccnc(Nc2ccc(F)cc2)c1C#N	-1.37%
CCOCCCNc1c(CC)c(C)c(C#N)c2nc3ccccc3n12	-2.64%
O=C1/C(=C/c2ccc3c(c2)OCO3)CCC/C1=C\c1ccc2c(c1)OCO2	0.534%
Cc1cc(=O)oc2cc(OC(C)C(=O)NCCc3ccc(S(N)(=O)=O)cc3)ccc12 (stereo not given)	-2.25%
COc1cccc(CNC(=O)Cn2c(=O)oc3cc(S(=O)(=O)N4CCCCC4)ccc32)c1	9.69%
O=Cc1c(NCCCN2CCCC2=O)c2ccccc2[nH]c1=O	-2.01%
O=C1CCC(C(=O)N2CCCCO2)CN1Cc1cccc(C(F)(F)F)c1 (stereo not given)	30% (active)
COCc1nnc(NC(=O)CS(=O)(=O)Cc2ccccc2)s1	5.49%
O=C(CN1CCN(c2ccc(F)cc2)CC1)Nc1ccccc1	-1.97%
CCNC(=O)c1cnn(-c2ccccc2)c1-c1ccccc1	-0.397%
O=C(CNC(=O)c1ccccc1)Oc1ccc([N+](=O)[O-])cc1	0.695%
C=CCNc1cnn(-c2ccc(C)cc2)c(=O)c1Cl	66.7% (active)
CCOc1ccc(NS(=O)(=O)c2cc(C)c(C)cc2C)cc1	0.868%
O=c1[nH]cccc1-c1nc2ccccc2n1Cc1ccc(Cl)cc1	-10.6%
CC(=O)c1ccc(S(=O)(=O)NCc2nnnn2-c2ccccc2)cc1	-4.62%
CCCCN=C1C([N+](=O)[O-])=CC=C2C1=NC1(CCCCC1)N2O	4.25%
COc1cccc(C(=O)NCCSc2ccc(Br)cc2)c1	3.16%
Cc1cc(C(=O)NNC(=S)NC(C)c2ccccc2)cs1 (stereo not given)	-2.7%
O=C(COc1ccccc1)Nc1ccc(N2CCN(C(=O)c3cccs3)CC2)cc1	-1.71%
Cc1ccc(CCN2CC(C(=O)NCCc3ccccc3)CC2=O)cc1 (stereo not given)	20.4%

SMILES	max response
COc1ccc(NS(=O)(=O)c2ccc(N3CCN(CCO)CC3)c([N+](=O)[O-])c2)cc1	1.31%
Cc1ccc(C)c(OCc2cc(C(=O)N3CCN(c4cnccn4)CC3)no2)c1	19.7%
O=C1c2cccc(OCC(=O)N3N=C(c4cccs4)CC3c3ccc(F)cc3)c2CCN1Cc1ccccc1 (stereo not given)	4.05%
Cc1cccc(NC(=O)Nc2ccc(OCc3ccccc3)cc2)n1	-4.06%
c1cc(-c2nn[nH]n2)ccc1CN1CCCCC1	-1.37%
COc1ccccc1N1CCN(S(=O)(=O)CCNC(=O)c2ccc(OC(C)C)cc2)CC1	-4.03%
NS(=O)(=O)c1cccc(NC(=O)CC23CC4CC(CC(Br)(C4)C2)C3)c1	-0.826%
Cc1c(C(=O)N2CCOCC2)[nH]c2ccc(OCc3ccccc3)cc12	0.995%
CC1(c2ccccc2)CC(C)(C)N(C(=O)c2cc([N+](=O)[O-])cc([N+](=O)[O-])c2)c2ccccc21 (stereo not given)	-4.42%
N#CC(C#N)=Cc1cc(O)c(O)c([N+](=O)[O-])c1	37% (active)
O=C1/C(=C/c2cccs2)SC(=S)N1C1CCS(=O)(=O)C1 (stereo not given)	-0.776%
CCn1c(Cc2ccc(OC)cc2)nnc1SCC(=O)Nc1ccc(N2CCOCC2)cc1	-3.63%
CC(=O)N(C)c1ccc(NC(=O)Nc2cccc3ccccc23)cc1	33% (active)
COc1ccccc1/C=C/C(=O)NC1CC2CCC1C2 (stereo not given)	14.3% (active)
Cc1n[nH]c(=O)n1-c1ccc(Oc2ccccc2)cc1	16.2% (active)
C=CCN1C(=O)C2(OCCCO2)c2cccc(Cl)c21	1.84%
Cc1ccccc1CCNC(=O)C1CCC(=O)N(Cc2ccc(Cl)cc2)C1 (stereo not given)	6.9%
O=C(CSc1nnc2n1CCCN2)c1ccccc1	38.3% (active)
COC(=O)c1ccc(CSc2nncn2N)cc1	2.72%
COc1ccc(-c2onc3ccc(C(C)=O)cc23)cc1	2.44%
O=c1cc(-c2ccc(O)cc2)oc2c(-c3cc(-c4cc(=O)c5c(O)cc(O)cc5o4)ccc3O)c(O)ccc12	-11.1%
Cc1ccc2[nH]cc(CCNC(=O)c3ccc([N+](=O)[O-])cc3)c2c1	0.0509%
CC(C)n1c(=O)[nH]c2cc(C(=O)Nc3ccccc3)ccc21	-2.19%
Cc1ccc2[nH]c(=O)c(CN(C)S(=O)(=O)c3cccc4nonc34)cc2c1	-10.5%

SMILES	max response
Cc1nn(C)c(C)c1CN(C(=O)CCc1nnc(Cc2c[nH]c3ccccc23)o1)C(C)C	-2.58%
COc1ccc(-c2csc(-c3cccs3)n2)cc1OC	59.6% (active)
O=C(OCC(=O)N1CCN(C(=O)c2ccco2)CC1)c1cccc(O)c1	5.85% (active)
CC1CCN(C(=S)NC(=O)c2ccccc2Br)CC1	3.84%
O=C(Cc1c(F)cccc1Cl)N1CCN(C(=O)c2ccco2)CC1	-3.56%
Nc1scc(-c2ccncc2)c1Cl	26% (active)
CC(=O)Nc1cccc(OCC(=O)/C=C2\N(C)c3ccccc3C2(C)C)c1	17%
Cc1ccc(CS(=O)(=O)CCC(=O)NCc2ccc(F)cc2)cc1	-2.44%
COc1ccc(C(=O)OCC(=O)NC(=O)CCSc2ccccc2)cc1	3.82%
CN(C)c1ccc(C=C2C(=O)OC3(CCCC3)OC2=O)cc1	0.693%
c1cnc(Nc2nc(-c3ccc4ccccc4c3)cs2)nc1	42.5% (active)
O=C(/C=C/c1ccco1)NC(=S)Nc1ccccc1Br	21% (active)
COc1cccc(OC)c1C(=O)Nc1ccc2c(c1)n(C)c(=O)n2C	-0.414%
O=C(COC(=O)c1ccc(N2CCCC2=O)cc1)c1ccc(OC(F)F)cc1	2.45%
Nc1cc(N)nc(SCc2ccc(Cl)cc2)n1	15.3%
COc1cc(NS(=O)(=O)c2ccc(NC(=S)NC(=O)c3ccccc3)cc2)nc(OC)n1	-6%
Cn1c(=O)n(C)c2cc(C(=O)Nc3ccc(Br)cc3)ccc21	5.85%
COCc1cc(=O)n2[nH]c(C)c(-c3ccccc3)c2n1	1.24%
Fc1ccc(-c2ccc(CNCc3ccccn3)o2)cc1Cl	11.4%
O=C(NCc1ccco1)C1(c2ccc(Cl)cc2)CCCC1	-3.56%
Cc1ccc(S(=O)(=O)NCCC(=O)Nc2ccc(C)c(Cl)c2)cc1C	-4.03%
Cc1ccc(SC(CC(=O)c2ccc(C(C)(C)C)cc2)C(=O)O)cc1 (stereo not given)	7.94%
COc1cccc(NC(=O)c2ccc(S(=O)(=O)N(C)C)cc2)c1	9.95%
CCOC(=O)C1(CCc2ccccc2)CCN(Cc2ccco2)CC1	8.52%

SMILES	max response
CCOc1ccc(-c2ccc(SCC(=O)N3CCOCC3)nn2)cc1	23.3%
COc1ccc2c(CC(=O)N3CCc4cc(OC)c(OC)cc4C3)coc2c1	-5.51%
O=C1CCC(C(=O)N2CCC(O)(c3ccccc3)CC2)CN1CCc1ccccc1 (stereo not given)	-0.943%
COc1ccc(-n2cnc3cc(NCc4ccco4)ccc32)cc1	20.3%
Cc1ccc(C(=O)NNC(=O)c2cc3cc4ccccc4nc3s2)cc1	-2.84%
O=C(c1ccc(Cl)cc1)c1cnc(Nc2ccccc2)s1	8.33%
O=C(CCOc1ccccc1)NCc1ccccc1	-2.09%
Cc1nnc(NC(=O)C(c2ccccc2)c2ccccc2)s1	-6.29%
Cc1ccc(NC(=O)CN2CCc3ccccc3C2)cc1C	18%
CCOC(=O)Cc1csc(NC(NC(=O)OCC)(C(F)(F)F)C(F)(F)F)n1	-0.89%
CCn1nc(C)c(NC(=O)/C=C/c2ccc(OC)c(COc3ccc(Br)cc3)c2)c1C	2.79%
Nc1cc(N)nc(SCc2cccc(F)c2)n1	45.9% (active)
Cc1ccc(NC(=O)CCN2C(=O)c3ccccc3C2=O)cc1C	-2.39%
COc1ccc(NS(=O)(=O)c2ccc(N3CCOCC3)c(NC(=O)c3ccccc3Br)c2)cc1	-1.16%
Cc1ccc(OCc2nc3ccccc3n2C)cc1	26.1% (active)
CCOC(=O)C1CCCN(S(=O)(=O)c2ccc(-n3cnnn3)c(C)c2)C1 (stereo not given)	-3.27%
C=CCN(c1ccccc1C(=O)NCC(=O)OCC)S(=O)(=O)c1ccc(C)cc1	-3.9%
COc1cc(/C=C/C(=O)O)cc(S(=O)(=O)Nc2ccccc2C(=O)NCCc2ccccc2)c1OC	41.8% (active)
Cc1ccc(-c2nn(-c3ccccc3)cc2/C=C/C(=O)Nc2cccc(S(N)(=O)=O)c2)cc1	6.92%
COC(=O)c1ccc(/C=C2/C(=O)Oc3ccccc32)cc1	-4.87%
CCn1c(=O)c2cc(C(=O)Nc3cccc(C(C)=O)c3)sc2c2ccccc21	-2.44%
COc1ccc(/C(C)=N/NC(=O)c2ccc3nc[nH]c3c2)cc1	-2.63%
COc1ccc(/C=C2\SC(=S)N(CCC(=O)Nc3cccc(C(=O)O)c3)C2=O)cc1OC	1.51%
